Results filed as inconclusive are left out. Calls of active or inactive are those of the source. Calls come from the whole dose curve; as a rule, active = well fitted inhibition curve with a large enough effect; inconclusive = small, poorly fitted or top-dose-only effect; inactive = flat fitted curve, though single readings scatter.
What follows are compounds tested against Ubiquitin carboxyl-terminal hydrolase 1 (Homo sapiens) (UniProt O94782) (assay: Inhibitors of USP1/UAF1: Pilot qHTS (AID 504865; note: nearly all actives have a fitted effect of over 35% in size;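 for activity change, negative = inhibition: rhodamine fluorescence freed from ubiquitin-rhodamine substrate followed over time; top concentration of the series differs between compounds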)). Settings: purified USP1/UAF1, Ub-rhodamine cleavage fluorescence; series mostly up to 114 µM; activity change, negative = inhibition: at the top concentration.
Sequence of Ubiquitin carboxyl-terminal hydrolase 1 (Homo sapiens) (O94782 whole entry, looked up): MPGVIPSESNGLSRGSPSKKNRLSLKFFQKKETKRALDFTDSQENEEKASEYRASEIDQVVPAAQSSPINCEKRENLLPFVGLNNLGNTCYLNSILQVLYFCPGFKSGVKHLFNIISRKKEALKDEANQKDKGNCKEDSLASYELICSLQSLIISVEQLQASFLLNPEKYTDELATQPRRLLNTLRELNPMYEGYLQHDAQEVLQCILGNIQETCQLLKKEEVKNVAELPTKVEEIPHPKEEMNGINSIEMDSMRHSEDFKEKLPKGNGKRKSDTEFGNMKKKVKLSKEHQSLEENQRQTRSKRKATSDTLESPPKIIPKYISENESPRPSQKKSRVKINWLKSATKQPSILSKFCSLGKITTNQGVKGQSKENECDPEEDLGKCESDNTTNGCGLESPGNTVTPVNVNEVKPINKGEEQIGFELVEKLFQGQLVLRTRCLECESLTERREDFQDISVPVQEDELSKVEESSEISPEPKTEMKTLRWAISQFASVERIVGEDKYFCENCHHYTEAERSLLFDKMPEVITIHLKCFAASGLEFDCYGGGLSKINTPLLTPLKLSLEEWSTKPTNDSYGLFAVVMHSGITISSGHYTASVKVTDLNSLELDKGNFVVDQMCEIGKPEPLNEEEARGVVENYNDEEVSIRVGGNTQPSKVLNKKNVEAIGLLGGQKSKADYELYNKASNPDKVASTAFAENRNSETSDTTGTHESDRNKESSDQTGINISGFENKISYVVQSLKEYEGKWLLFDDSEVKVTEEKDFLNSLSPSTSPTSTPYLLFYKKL
Summary of the method: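 Kinetic fluorescence assay: 1nM USP1/UAF1, 15 min compound preincubation, then 150nM Ub-Rho; 480/540 nm.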
`Nc1ccc(C(=O)Nc2ccccc2N)cc1` was tested, and the “activity change, negative = inhibition” value was 3.93% (inactive).
With `CCN1CCCC1=O` the “activity change, negative = inhibition” value was -6.7% (inactive).
With `Cc1ccc(C(=O)C(C)CN2CCCCC2)cc1` (configuration not stated) the “activity change, negative = inhibition” value was -2.53% (inactive).
With `CC(C)=CCC1C(=O)N(c2ccccc2)N(c2ccccc2)C1=O` the “activity change, negative = inhibition” value was -4.87% [at 54.9 µM] (inactive).
`COCc1c(C(C)C)nc(C(C)C)c(/C=C/[C@@H](O)C[C@@H](O)CC(=O)O)c1-c1ccc(F)cc1` was tested, and the “activity change, negative = inhibition” value was -9.29% (inactive).
In the case of `COc1c2occc2c(OC)c2c(=O)cc(C)oc12`, the Potency is reported as 39.8 µM (active).
With `CC(C)(C(=O)c1cccnc1)c1cccnc1` the “activity change, negative = inhibition” value was -6.55% [at 54.9 µM] (inactive).
With `CC[N+](CC)(CCNC(=O)C(=O)NCC[N+](CC)(CC)Cc1ccccc1Cl)Cc1ccccc1Cl` the Potency was “inactive”.
For `CCN(CC)C(=O)N1CCN(C)CC1`, the “activity change, negative = inhibition” value was -2.59% [at 54.9 µM] (inactive).
With `OC(CCN1CCCCC1)(c1ccccc1)c1ccccc1` the “activity change, negative = inhibition” value was -1.85% (inactive).
In the case of `CCCCC1=NC2(CCCC2)C(=O)N1Cc1ccc(-c2ccccc2-c2nn[nH]n2)cc1`, the “activity change, negative = inhibition” value is reported as -7.04% (inactive).
For `Clc1ccc2c(c1)CCc1cccnc1C2=C1CCNCC1`, the “activity change, negative = inhibition” value was -4.7% (inactive).
For `CCCCC(CC)CN=C(N)NC(N)=NCCCCCCN=C(N)NC(N)=NCC(CC)CCCC` (configuration not stated), the Potency was 22.4 µM (active).
In the case of `CNCC[C@@H](Oc1ccccc1C)c1ccccc1`, the “activity change, negative = inhibition” value is reported as 0.94% (inactive).
For `C[C@H]1[C@H](NC(=O)/C(=N/OC(C)(C)C(=O)O)c2csc(N)n2)C(=O)N1S(=O)(=O)O` (stereo in doubt), the “activity change, negative = inhibition” value was -1.01% [at 54.9 µM] (inactive).
In the case of `CCn1cc(C(=O)O)c(=O)c2cnc(N3CCCC3)nc21`, the “activity change, negative = inhibition” value is reported as -0.697% [at 54.9 µM] (inactive).
For `COC(=O)[C@@H]1CC2=CC(=O)CC[C@]2(C)[C@@]23O[C@@H]2C[C@@]2(C)[C@@H](CC[C@@]24CCC(=O)O4)[C@H]13`, the “activity change, negative = inhibition” value was 2.18% (inactive).
With `Cc1c(C)n(CCN(C)C)c2ccc(C(=O)OCCN(C)C)cc12` the “activity change, negative = inhibition” value was -10.6% (inactive).
With `Cc1ccnc(NS(=O)(=O)c2ccc(N)cc2)n1` the “activity change, negative = inhibition” value was -12.9% [at 54.9 µM] (inactive).
With `N[C@H](Cc1c[nH]c2ccccc12)C(=O)O` the “activity change, negative = inhibition” value was 0.125% (inactive).
For `C[C@@H]1C[C@H]2[C@@H]3CCC4=CC(=O)C=C[C@]4(C)[C@@]3(F)[C@@H](O)C[C@]2(C)[C@H]1C(=O)CO`, the “activity change, negative = inhibition” value was -4.16% (inactive).
For `O=C(O)CNC(=O)c1ccccc1`, the “activity change, negative = inhibition” value was 1.97% (inactive).
For `C[C@@H]1CN(CCCn2c3ccccc3c3ccccc32)C[C@H](C)N1`, the “activity change, negative = inhibition” value was -3.32% (inactive).
For `O=C(N/N=C/c1ccccc1O)c1ccncc1`, the “activity change, negative = inhibition” value was -10.8% (inactive).
In the case of `Oc1ccc(Cl)c2cccnc12`, the Potency is reported as “inactive”.
With `CC(=O)N(O)CCCCCNC(=O)CCC(=O)N(O)CCCCCNC(=O)CCC(=O)N(O)CCCCCN` the “activity change, negative = inhibition” value was -2.85% [at 54.9 µM] (inactive).
For `C/C=C/c1ccc(OC)cc1`, the “activity change, negative = inhibition” value was -4.18% (inactive).
For `COc1cc(C(=S)N2CCOCC2)cc(OC)c1OC`, the “activity change, negative = inhibition” value was -4.5% (inactive).
In the case of `O=C(CCN1CCC(c2ccccc2)C1)c1ccc2c(c1)OCCO2` (configuration not stated), the “activity change, negative = inhibition” value is reported as -10.7% (inactive).
With `CC(=O)c1ccc2c(c1)N(CCCN1CCC(CCO)CC1)c1ccccc1S2` the “activity change, negative = inhibition” value was -3.37% [at 54.9 µM] (inactive).
For `CC(O)(P(=O)(O)O)P(=O)(O)O`, the Potency was “inactive”.
`Cc1cc(O)c(C(C)C)cc1Cl` was tested, and the “activity change, negative = inhibition” value was -5.49% (inactive).
% is set by controls: 0 for no effect and ±100 for the full control effect; potency is the fitted concentration of half-maximal effect.
